The source of these data is the supplement of paper PMC6763611.

This assay deals with Plasmodium falciparum NF54. Briefly: growth inhibition relative to untreated control; higher = more inhibition. Conditions: 72 h. In a few lines: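 P. falciparum NF54 ring stages (1% hematocrit, 1% parasitemia, 100 μL/well in 96-well half-area dark plates) were exposed for 72 h at 37 °C to single 5 μM or 1 μM doses of Pathogen Box compounds. The medium was minimal RPMI or minimal RPMI plus chorismate end-products (2.2 μM folate, 7.3 μM pABA, 7.3 μM pHBA, 111 μM tyrosine, 90 μM phenylalanine, tryptophan). Growth inhibition was read by SYBR Green, normalised to untreated controls, with uninfected erythrocytes as background.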

[1] abbreviates: 1 µM, MM + chorismate end-products (CM screening medium).
The mark [2] stands for this setting: 5 µM, MM + chorismate end-products (CM screening medium).

On to `Nc1nccc2ccc(-c3ccc4nccn4c3)cc12`, for which the growth inhibition is, setting by setting: under setting [1], > 100%; (1 µM, minimal medium (MM)) > 100%; under setting [2], 97.8%; (5 µM, minimal medium (MM)) 88.2%.

As for `Cc1cc(NC(=O)c2ccc(S(=O)(=O)N(Cc3ccccc3)C(C)C)cc2)no1`, the growth inhibition is, setting by setting: under setting [1], 95.5%; (1 µM, minimal medium (MM)) > 100%; under setting [2], 99.8%; (5 µM, minimal medium (MM)) 93.1%.

For `COc1ccc(N(CCc2cccc(C)n2)C(=O)C2CCCCC2)cc1`, the growth inhibition reads like this: under setting [1], 4.48%; (1 µM, minimal medium (MM)) 36.2%; under setting [2], 4.56%; (5 µM, minimal medium (MM)) 9.01%.

For the molecule `COC(=O)c1cccc2oc(-c3cccc(OC)c3NC(=O)c3cc(-c4ccccc4)on3)nc12`, the growth inhibition was < 0% under setting [1]; < 0% (1 µM, minimal medium (MM)); < 0% under setting [2]; < 0% (5 µM, minimal medium (MM)).

On to `CC(=O)N1CCc2cc3nc(C)cc(C)c3cc21`, for which the growth inhibition runs as follows: under setting [1], 13.3%; (1 µM, minimal medium (MM)) < 0%; under setting [2], 38.1%; (5 µM, minimal medium (MM)) < 0%.

With `CC(C)(C)n1nc(Cc2ccc(F)c(Cl)c2)c2c(N)ncnc21`, the growth inhibition is 5.37% under setting [1]; < 0% (1 µM, minimal medium (MM)); 54.9% under setting [2]; 1.6% (5 µM, minimal medium (MM)).

For `COc1ccc(-c2nnc3ccc(-c4cccc(C(C)C)c4)cn23)cc1OC`, the growth inhibition under setting [1] amounted to 9.51%; the growth inhibition (1 µM, minimal medium (MM)) stood at 3.89%; the growth inhibition under setting [2] came out at 33.1%; the growth inhibition (5 µM, minimal medium (MM)) is < 0%.

With `NCC(c1cccs1)S(=O)(=O)c1ccccc1` (stereo not drawn), the growth inhibition reads like this: under setting [1], 36.2%; (1 µM, minimal medium (MM)) < 0%; under setting [2], < 0%; (5 µM, minimal medium (MM)) 4.01%.

Regarding `O=C1N(Cc2cc3ccccc3s2)CC2CN(Cc3ccccc3)CCN12` (stereo not drawn), the growth inhibition is, setting by setting: under setting [1], 97.5%; (1 µM, minimal medium (MM)) 98%; under setting [2], 96.5%; (5 µM, minimal medium (MM)) 94.8%.

`CN1CCC(NCc2cccc(-c3ccc(S(=O)(=O)NCc4ccccc4)cc3)c2)CC1`: the growth inhibition runs as follows: under setting [1], 96.4%; (1 µM, minimal medium (MM)) > 100%; under setting [2], 96%; (5 µM, minimal medium (MM)) 94.2%.

With `COc1ccc(-c2cc(NC(=O)c3ccc(F)cc3Cl)ccc2OC)cc1`, the growth inhibition was 8.71% under setting [1]; 13.2% (1 µM, minimal medium (MM)); < 0% under setting [2]; < 0% (5 µM, minimal medium (MM)).

Consider `COc1ccc(C2=NCCN2)cc1-c1cn(-c2cccc(C3=NCCN3)c2)nn1`, for which the growth inhibition was 84.5% under setting [1]; 80.4% (1 µM, minimal medium (MM)); > 100% under setting [2]; 91.6% (5 µM, minimal medium (MM)).
